# Results reported in ChEMBL document CHEMBL4513216, “Probing the Open Global Health Chemical Diversity Library for Multistage-Active Starting Points for Next-Generation Antimalarials” (ACS Infect Dis, 2020).
# Among all 69,000 compounds or so, about 8,600 (12%) showed an effect of 50% or more. The list comes from a sample in which strong results are over-represented; it also holds similar structures and randomly drawn compounds.
# Tested on: Plasmodium berghei
# Assay: Screen against P. berghei liver stage (PbLuc), transformed with Luciferase, at 10uM
# Format: functional, HepG2
# Conditions: tested at 10 uM
row,SMILES,INHIBITION [%]
1,CC(Cn1cncn1)NC(=O)NCC(C)(C)Cc1ccccc1 (stereo not given),39.8
2,COc1nc2ccccc2cc1C1CC(=O)Nc2n[nH]c(C3CCC3)c21 (stereo not given),-1.7
3,CC(C)Nc1nc2c(cc1C(=O)NCC1CC1)CCN(CC1CC1)CC2,71.4
4,CCCS(=O)(=O)N1CCN(c2cc(-n3cccc3)nc(C)n2)CC1,34.5
5,C=C(C)CN1CCCC1c1nc(Cc2ccc(F)cc2)no1 (stereo not given),61.1
6,O=C(O)c1ncccc1OCC(F)(F)F,59.1
7,Cc1c(C(=O)NCC(C)C)nnn1-c1cccc2c1CCN(CCO)C2,45.7
8,CN(C)CCn1c2c(ccc1=O)CC(NCc1cccnc1)CC2 (stereo not given),34.9
9,CSc1ccc(CNC(=O)NCC(O)c2cccc(F)c2)cc1 (stereo not given),19.6
10,CC(CC(=O)N1CCCN(Cc2nccn2C)CC1)n1cccc1 (stereo not given),18.9
11,Cc1ncsc1-c1nnc(C2CCN(Cc3ccccc3F)CC2)o1,59
12,CC1CN(c2ccc(NC(=O)Cn3cccn3)cc2)CCO1 (stereo not given),16.5
13,COc1ccc(C(=O)N2C[C@@H](C)[C@@](C)(O)C2)cc1N1CCOCC1,-4.92
14,CCc1nc(CN2CCN(C(=O)c3cnccn3)CC2)cs1,9.94
15,O=C(Nc1cc[nH]n1)c1ccc(COCC(F)(F)F)cc1,-17.8
16,CN(Cc1cnn(C)c1)C(=O)CCS(=O)(=O)c1ccc2c(c1)OCCO2,38
17,CC(=O)N[C@H]1CN(S(=O)(=O)N(C)Cc2ccccc2)C[C@@H]1C1CC1,64.4
18,O=C(COCC(F)(F)F)N1CCCC(n2cccn2)C1 (stereo not given),39.5
19,COc1ccc(CC(=O)NC(C)c2nc3cccnc3n2C(C)C)cc1 (stereo not given),90.5
20,COc1cccc(F)c1-c1c[nH]c(C)n1,11.8
21,CC(O)c1cccc(N2CCC3(CCC(=O)N(C4CCCC4)C3)CC2)n1 (stereo not given),-9.31
22,OC(COc1ccccc1)CN1CCc2c(ncn2C2CC2)C1 (stereo not given),5.97
23,CCn1ncc(CN2CCC(c3ncc(Cl)cc3S(C)(=O)=O)CC2)c1C,20.57
24,COc1ccc(CN2CCn3c(C(=O)N(C)C)cnc3C2)cc1,26.4

row,SMILES,INHIBITION [%]
1,O=C(CCc1ccsc1)Nc1cnccc1O,-3.43
2,CCCN1CCCN(C(=O)C(CC)N2CCCC2=O)CC1 (stereo not given),-3.99
3,CC(C)N1CCCCC1c1nc(N(C)C)ncc1I (stereo not given),-9.51
4,OCCN1CCC2(CC1)CC(NCc1ccccn1)c1ccccc1O2 (stereo not given),33
5,COc1ccccc1C(=O)NC(CC(=O)O)c1cccs1 (stereo not given),-9.14
6,CN(C)S(=O)(=O)Nc1ccc(Oc2ccc3c(c2)OCO3)cc1,41.2
7,CCc1n[nH]c(C2CN(CCS(C)(=O)=O)CCO2)n1 (stereo not given),25.6
8,CCc1n[nH]c(C2CN(C(=O)c3cscn3)CCO2)n1 (stereo not given),-23.9
9,CNc1cc(C)nc(C2CN(Cc3cncs3)CCO2)c1 (stereo not given),11.1
10,O=c1[nH]c2nc(N3CCOCC3)ncc2c(=O)n1-c1cccc(F)c1,31.7
11,CN(Cc1ccncc1)C(=O)CCNS(=O)(=O)c1cccnc1,20.9
12,CNC(=O)CN1CCOC(c2cccc(N)n2)C1 (stereo not given),-5.8
13,O=C(CN1CCN(CC(O)C2CC2)CC1)NCc1ccccc1 (stereo not given),-24.6
14,Cc1ccc(CN(Cc2nc3c(cnn3C)c(=O)[nH]2)C2CC2)o1,15.5
15,O=C1CCC(CCC(=O)N2CCCC2c2nccs2)=NN1 (stereo not given),27.6
16,O=C(c1ccc(F)cc1)N1C[C@H]2CCC[C@@]2(COCc2ccncc2)C1,16.8
17,c1cnnc(N[C@@H]2CC[C@@H]3CN(Cc4ccc5[nH]ccc5c4)C[C@@H]32)c1,27.2
18,CCNC(=O)N1CCC(NC(=O)NCCc2cc3ccccc3o2)C1 (stereo not given),-43.8
19,CC(=O)N1CCc2c(nc(N(C)C)nc2NCc2cccs2)C1,61.9
20,CCc1ccccc1Nc1noc2c1CN(C(=O)c1ccn(C)n1)CC2,-3.35
21,Cc1cc(NC(=O)NCCCSc2nncn2C)no1,15
22,CCO[C@@H]1CC[C@H]2[C@H]1OCCN2C(=O)c1nn(C)c2ccccc12,22.6
23,CC(C)c1noc(C[S+]([O-])CC(=O)Nc2ccc(F)c(F)c2)n1 (stereo not given),51.3
24,CCN1CCn2c(C)cnc2C12CCN(C(=O)COC)CC2,-6.05

row,SMILES,INHIBITION [%]
1,Cc1cc(N2CCN(C(=O)CCc3scnc3C)CC2)nc(N)n1,-6.72
2,CCc1nc(C)ncc1C(=O)N1CC(C)CN(C)c2ccccc21 (stereo not given),57.8
3,Cc1ccc(CN2C[C@H](OCC3CCOCC3)[C@H]3COC[C@H]32)o1,-59.9
4,CN(C)Cc1ccnc(C2CCCN2Cc2cccc(F)c2F)n1 (stereo not given),15.9
5,CCCNC(=O)CCNC(=O)N1CCc2c(F)ccc(F)c2C1,71.7
6,NC(=O)CCN(CC(=O)NCc1cccs1)c1ccc(F)cc1,47.3
7,CCN(CC)c1ncccc1CNCc1cc2ccccc2s1,5.91
8,CN(C)C(=O)[C@H]1C[C@H]2OCC[C@H]2N(Cc2ccc3c(c2)OCO3)C1,28.7
9,Cc1cnc(CN(C)C2CCN(CC(=O)Nc3nccs3)C2)o1 (stereo not given),9.14
10,COc1ccc(OC)c(CN2CCCCCC2c2cccs2)c1 (stereo not given),50.5
11,CN(CCC(F)(F)F)C(=O)C1CSCN1C(=O)C(C)(C)C (stereo not given),31.2
12,FC(F)(F)c1cccc(OC2CCN(Cc3c[nH]cn3)CC2)c1,88
13,COCC1CN(c2ncc(F)cn2)Cc2cnn(C)c21 (stereo not given),19.6
14,N#Cc1csc(CNCCOc2ncccc2Cl)c1,-23.2
15,CCOCCN1CCN(CC(=O)N2CCC2)CC1CC (stereo not given),-20.2
16,CC(=O)NCCNC(=O)CN1CCOC(Cn2cccn2)C1 (stereo not given),9.29
17,COCCNC(=O)[C@@]12CCO[C@@H]1CCN(Cc1scnc1C)C2,8.67
18,Cc1cnn(CC2CCCCN2Cc2nnsc2Cl)c1 (stereo not given),-17.6
19,CN(C)C(=O)N1CCN(C(=O)c2ccccc2)CC2(CNC(=O)C2)C1 (stereo not given),-0.804
20,Cc1cnc(NC(C)Cc2cccnc2)nc1N(C)C (stereo not given),55
21,O=C(c1coc(COc2cccc3cnccc23)n1)N1CCSCC1,74.9
22,c1c(CN2CCCCC2)nc2n1CCNC2,-46.4
